Reference: PubChem BioAssay AID1159580 (chemical genetic matrix, 2015)
The campaign covered roughly 5,500 compounds. About 2,000 (36%) were called active. Another 18% or so got no clear call; they are omitted. Rule as the data show it: active = normalized growth mostly below about 0.91 (no sharp cut-off); inconclusive = no clear call, values can overlap the other calls; inactive = mostly above about 0.92. This is one part of the list.

Assay: chemical genetic growth profiling, strain panel (AID 1159580);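 also: tested at 20 µM; growth read once vehicle control cultures reached saturation at 30 °C; 1 = growth at the plate median or of vehicle wells; lower values mean less growth of the strain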
Details: S. cerevisiae deletion strains, growth OD
[1] = locus YDR150W, strain NUM1, active compounds read low
[2] = locus YGR078C, strain PAC10, active compounds read low
[3] = locus YMR263W, strain SAP30, active compounds read low
[4] = locus YPL055C, strain LGE1, active compounds read low

Measured: normalized growth

CCN(CC)C(=O)N[C@@H]1C[C@@H]2c3cccc4[nH]cc(c34)C[C@H]2N(C)C1
inactive: locus YAL040C, strain CLN3, active compounds read low 1 | locus YCL061C, strain MRC1 (second series), active compounds read low 1.01 | [1] 1 | locus YDR363W, strain ESC2, active compounds read low 1.01 | locus YER002W, strain NOP16, active compounds read low 0.995 | [2] 1.01 | [3] 1 | locus YMR307W, strain GAS1, active compounds read low 1.01 | locus YNL128W, strain TEP1, active compounds read low 1.01 | locus YNL175C, strain NOP13, active compounds read low 0.993 | locus YNL197C, strain WHI3, active compounds read low 0.995 | locus YNL224C, strain SQS1, active compounds read low 1.02 | locus YOR083W, strain WHI5 (second series), active compounds read low 1.01 | [4] 1.01

COC(CNc1cccc(Cl)c1C#N)OC
inactive: locus YAL013W, strain DEP1, active compounds read low 0.997 | locus YBR229C, strain ROT2, active compounds read low 0.994 | locus YDL101C, strain DUN1, active compounds read low 0.983 | locus YDL134C, strain PPH21, active compounds read low 0.961 | [1] 1.01 | locus YEL061C, strain CIN8, active compounds read low 0.971 | [2] 0.989 | locus YGR229C, strain SMI1, active compounds read low 0.978 | locus YHR030C, strain SLT2, active compounds read low 0.944 | locus YHR087W, strain rtc3, active compounds read low 0.98 | locus YJL187C, strain SWE1, active compounds read low 0.981 | locus YJR043C, strain POL32, active compounds read low 0.989 | locus YJR075W, strain HOC1, active compounds read low 0.958 | locus YLR039C, strain RIC1, active compounds read low 0.983 | locus YLR058C, strain SHM2 (second series), active compounds read low 0.989 | locus YLR085C, strain ARP6, active compounds read low 0.931 | locus YLR262C, strain YPT6, active compounds read low 0.979 | locus YML094W, strain GIM5, active compounds read low 0.953 | locus YMR219W, strain ESC1, active compounds read low 0.986 | [3] 1.01 | locus YNL153C, strain GIM3, active compounds read low 0.946 | locus YNL298W, strain CLA4 (second series), active compounds read low 0.979 | locus YNL322C, strain KRE1, active compounds read low 0.98 | locus YNR030W, strain Alg12, active compounds read low 0.976 | [4] 1.03 | locus YPL241C, strain CIN2, active compounds read low 0.95 | locus YPR135W, strain CTF4, active compounds read low 0.957
